Screening results as filed in PubChem.
Rab9 prom act: Rab9 promoter activation. Huh7 Rab9 promoter-luciferase reporter, luminescence, 24 h. Potency, µM (doses to about 9.22 µM), actives largely listed as activators. actives 2.8% (n = 320,000); also: nearly all actives have a fitted effect of over 60% in size
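Luciferase signal after 10 min detection reagent at ambient indicates Rab9 promoter upregulation; stably transfected Huh7 cells were treated 24 h with compound in DMSO at 37 °C, 5% CO2.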
NPC1 promoter act: activates the NPC1 promoter | Huh7 NPC1 promoter luciferase reporter, 24 h | Potency, µM (doses to about 9.22 µM), actives largely listed as activators | actives 2.4% (n = 320,000) | AID 485313; also: nearly all actives have a fitted effect of over 60% in size
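NPC1 promoter–luciferase Huh7 cells; 24 h compound; luminescence.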
FLuc counter: counter-screen for miR-21 project: firefly luciferase inhibitors or activators. AID 588342. P08659. Potency, µM (series often up to 57.5 µM), usual class: inhibitors. purified FLuc, Km substrates, luminescence inhibition. actives 6.9% (n = 360,000); also: nearly all actives have a fitted effect of over 55% in size
Target sequence (P08659 whole entry, looked up): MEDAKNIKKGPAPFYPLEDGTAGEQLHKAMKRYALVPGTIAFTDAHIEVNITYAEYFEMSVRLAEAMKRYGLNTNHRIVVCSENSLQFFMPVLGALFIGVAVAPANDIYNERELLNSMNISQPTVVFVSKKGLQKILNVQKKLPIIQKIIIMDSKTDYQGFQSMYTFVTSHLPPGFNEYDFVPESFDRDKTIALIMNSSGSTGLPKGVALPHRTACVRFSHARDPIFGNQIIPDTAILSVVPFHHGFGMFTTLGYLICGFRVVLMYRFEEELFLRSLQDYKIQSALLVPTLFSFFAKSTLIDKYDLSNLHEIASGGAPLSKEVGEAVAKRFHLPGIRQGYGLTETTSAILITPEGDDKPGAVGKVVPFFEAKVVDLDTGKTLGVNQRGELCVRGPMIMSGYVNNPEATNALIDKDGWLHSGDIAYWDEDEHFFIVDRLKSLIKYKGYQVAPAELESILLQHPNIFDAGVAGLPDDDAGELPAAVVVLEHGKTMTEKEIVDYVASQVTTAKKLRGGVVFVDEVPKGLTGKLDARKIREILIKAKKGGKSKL
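Purified P. pyralis luciferase, 10 nM final, with Km-level 10 uM D-luciferin and 10 uM ATP in 50 mM Tris acetate pH 7.5, 10 mM Mg acetate, 0.01% Tween-20, 0.05% BSA; 6-point qHTS titration about 60 µM downward; luminescence read.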
SMN2 splice enh: enhancers of SMN2 splice variant expression; HEK293 SMN2-luciferase splicing reporter, luminescence, 30-36 h; Potency, µM (top dose mostly 46.1 µM), most hits filed as activators; actives 2.8% (n = 210,000); also: nearly all actives have a fitted effect of over 55% in size
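HEK293 cells carry an SMN2 minigene-luciferase reporter in which exon 7 inclusion puts luciferase in frame. Cells were seeded at 2000 cells/well, attached for 10-12 hours, then exposed to compounds for 30-36 hours at 37C before ONE-Glo luminescence.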
ELG1 genotoxic: inducers of genotoxicity in HEK293T ELG1-luciferase cells. Potency, µM (doses to about 46 µM), usual class: activators. HEK293T ELG1-luciferase reporter, luminescence, 16 h. actives 1.3% (n = 330,000); also: nearly all actives have a fitted effect of over 60% in size
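Step 1: seed 2,000 HEK293T ELG1-luciferase cells per well. Step 2: add compound or DMSO, incubate 16 hr at 37 °C. Step 3: ONE-Glo, 30 min at room temperature, read luminescence.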
Large screens that a line does not name were inactive; ! = not confirmed by another sample. Shown are actives, neighbours in structure and some others; about 7.5% of the full set was active somewhere. Calls follow the shape of the dose curve; as a rule, active = well fitted curve in the direction sought with a large enough effect; inconclusive = small, poorly fitted or top-dose-only effect, or another doubt; inactive = no such curve, though single readings can be large; an effect the other way counts as inactive or inconclusive.

N/C(=N\OC(=O)c1ccc(Cl)cc1Cl)c1cccnc1	Rab9 prom act 1.58µM, NPC1 promoter act 1.41µM, FLuc counter 1.2µM, ELG1 genotoxic 2.59µM (no result: SMN2 splice enh)
COC(=O)CC1C(=O)NCCN1C(=O)CSc1nnc(Nc2ccc(C)cc2)s1 (configuration not stated)	FLuc counter 16.9µM
CC(=O)c1sc(NC(=O)c2c(F)cccc2F)nc1-c1ccccc1	FLuc counter inconclusive
N#Cc1c(N2CCCC2)nsc1-c1ccccc1	Rab9 prom act inconclusive, NPC1 promoter act inconclusive, FLuc counter 15µM, ELG1 genotoxic inconclusive (no result: SMN2 splice enh)
CCN(CC)CCn1c(C)nc2c(sc3nc4c(cc32)COC(C)(C)C4)c1=O	none (no result: SMN2 splice enh)
O=C(N/N=C/c1ccc([N+](=O)[O-])o1)c1cn(-c2ccccc2)nc1-c1ccc(Cl)cc1	none
Nc1cccc2c1C(=O)N(C(=O)/C=C/c1ccc(F)cc1)C2=O	FLuc counter 10.7µM
Fc1cccc(Cl)c1CSc1nnc(-c2ccncc2)o1	Rab9 prom act 4.47µM, NPC1 promoter act inconclusive, FLuc counter 15.1µM, ELG1 genotoxic inconclusive (no result: SMN2 splice enh)
O=C1C2C3C=CC(C4CC34)C2C(=O)N1/N=C/c1cccs1 (configuration not stated)	FLuc counter 17µM
CC(C)c1nc2sc3c(SCC(=O)NCc4ccco4)ncnc3c2c2c1CCC2	none
Cc1cccc(OCc2nc(-c3nonc3N)no2)c1C	Rab9 prom act inconclusive, NPC1 promoter act 3.16µM, FLuc counter inconclusive, SMN2 splice enh 10µM, ELG1 genotoxic 10.3µM
Cc1oc(-c2ccccc2)cc1C(=O)Nc1cccc(C(=O)O)c1	FLuc counter inconclusive, ELG1 genotoxic inconclusive (no result: SMN2 splice enh)
O=C(Nc1nc(-c2cccs2)c(C(=O)C(F)(F)F)s1)c1ccccc1	FLuc counter 17µM
COc1ccc(NCc2nc3ccccc3n2C)cc1	Rab9 prom act 2.2µM, NPC1 promoter act 1.8µM, FLuc counter 11µM, ELG1 genotoxic 5.2µM (no result: SMN2 splice enh)
Cc1cc(C)n2nc(C(=O)Nc3ccc(S(=O)(=O)N4CCCC4)cc3)nc2n1	none (no result: SMN2 splice enh)
Cc1ccc(C(=O)c2coc3ccc(OCC(=O)O)cc23)cc1	FLuc counter 21µM, SMN2 splice enh inconclusive
O=C(Nc1ccc(Cl)cc1)Nc1ccc2c(c1)N1CCN=C1S2	FLuc counter 8.49µM
CC1CCc2c(sc(NC(=O)c3ccc(N4C(=O)CCC4=O)cc3)c2C(N)=O)C1 (configuration not stated)	FLuc counter 9.5µM (no result: SMN2 splice enh)
O=C(Nc1nc2ccccc2s1)C1CCCO1 (configuration not stated)	Rab9 prom act inconclusive, NPC1 promoter act 1.1µM, FLuc counter 15µM, SMN2 splice enh 13µM, ELG1 genotoxic 5.8µM
CCCN(CCC)CCCNC(=O)c1ccc2c(Cl)c3c(nc2c1)CCC3	none (no result: SMN2 splice enh)
Cc1cccc2cc(/C=N/NC(=O)c3ccncc3)c(Cl)nc12	none (no result: SMN2 splice enh)
CC(C)(C)C(=O)OCc1nc(-c2ccc3c(c2)OCCO3)cs1	Rab9 prom act 3.2µM, NPC1 promoter act 2.8µM, FLuc counter 0.54µM, ELG1 genotoxic inconclusive (no result: SMN2 splice enh)
CCC(=O)Oc1ccc(C(=O)Nc2ccc3c(c2)C(=O)N(C2CCCCC2)C3=O)cc1	none
Cc1cc(/C=C2/SC(=S)N(c3ccc([N+](=O)[O-])cc3)C2=O)c(C)n1-c1cccnc1	none
Cc1nc2ccccc2n1Cc1ccccc1	none (no result: SMN2 splice enh)
Cn1cccc1C(=O)C(=O)Nc1ccccc1	Rab9 prom act 0.63µM, NPC1 promoter act 0.56µM, FLuc counter 5.4µM, SMN2 splice enh 13µM, ELG1 genotoxic inconclusive
CS(=O)(=O)n1nc(OC(=O)c2cccc3ccccc23)cc1N	FLuc counter 16.9µM
CCOc1ccc(-c2csc(NC(=O)c3cccc(N4C(=O)CCC4=O)c3)n2)cc1	FLuc counter 9.5µM (no result: SMN2 splice enh)
COc1ccc(C(=O)O/N=C(\N)c2ccc(OC)c(OC)c2)c(OC)c1	FLuc counter inconclusive, ELG1 genotoxic inconclusive (no result: SMN2 splice enh)
CCc1ccc(CN(C)C(=O)c2cc(COc3ccc(OC)cc3Cl)on2)nc1	Rab9 prom act inconclusive, NPC1 promoter act 3.2µM, FLuc counter 15µM, ELG1 genotoxic inconclusive (no result: SMN2 splice enh)
Cc1ccc(-c2ccc(=O)[nH]n2)cc1	none
Cc1ccc(/C(N)=N/OC(=O)c2cccc(F)c2)cc1	FLuc counter 3.01µM, ELG1 genotoxic inconclusive (no result: SMN2 splice enh)
CCCCn1c(N)c(N(CC(C)C)C(=O)COC(=O)C2(c3ccccc3)CC2)c(=O)[nH]c1=O	none (no result: SMN2 splice enh)
CCc1ccc(NC(=O)c2cc(-c3cccs3)on2)cc1	FLuc counter inconclusive
Cc1nc2cc(NCc3ccc(Cl)cc3)ccc2n1C	Rab9 prom act 0.45µM, NPC1 promoter act 0.45µM, FLuc counter 2.1µM, ELG1 genotoxic 2.6µM (no result: SMN2 splice enh)
COc1cc(-c2nnc(-c3ccncc3)o2)ccc1OCc1ccccc1	FLuc counter inconclusive (no result: SMN2 splice enh)
Cn1cccc1C(=O)/C(C#N)=C/c1ccc(F)cc1	FLuc counter 6.7µM (no result: SMN2 splice enh)
CC(=O)c1c(Nc2ccc3c(c2)OCCO3)oc(C)cc1=O	FLuc counter 26.9µM, ELG1 genotoxic inconclusive
COc1cc(-c2nnc(-c3ccccc3)o2)cc(OC)c1OC	none
Cc1nc(NC(=O)c2ccccc2)sc1C	Rab9 prom act 1.8µM, NPC1 promoter act 1.8µM, FLuc counter inconclusive, ELG1 genotoxic inconclusive (no result: SMN2 splice enh)
O=C(Nc1ccccc1C(=O)NCc1ccco1)Nc1cccc2ccccc12	none
CCOC(=O)C1CCCN(c2nc3ccccc3nc2C(C#N)C(=O)OCC)C1 (configuration not stated)	none
N#Cc1c(/N=C/C=C/c2ccccc2)sc2c1CCCC2	Rab9 prom act inconclusive, FLuc counter 6.7µM
COc1cc(/C=C2\SC(=S)N(NS(=O)(=O)c3ccc(C)cc3)C2=O)ccc1O	FLuc counter 21µM (no result: SMN2 splice enh)
Cc1ccc(NC(=O)CNC(=O)c2ccco2)cc1	Rab9 prom act 4µM, NPC1 promoter act inconclusive, FLuc counter inconclusive (no result: SMN2 splice enh)
CC1=Nc2ccccc2/C1=C/c1c(N)n2c(S(=O)(=O)CC(C)C)nsc2nc1=O	FLuc counter 16.9µM
COc1ccc(NC(=S)NC(=O)C2CCCCC2)cc1	none (no result: SMN2 splice enh)
CCOc1ccc2nc(N3CCCC(C(=O)NCCCN4CC(C)CC(C)C4)C3)sc2c1 (configuration not stated)	Rab9 prom act 0.891µM, FLuc counter inconclusive (no result: SMN2 splice enh)
Cc1nc(NC(=O)c2ccccc2O)sc1C	Rab9 prom act 3.2µM, NPC1 promoter act 4µM, FLuc counter 5.4µM, ELG1 genotoxic 5.8µM (no result: SMN2 splice enh)
CC(=O)Nc1ccc(NC(=O)c2ccccc2C)cc1	SMN2 splice enh inconclusive
COc1ccccc1NC(=O)COc1ccc(/C=N/NC(=O)c2cccnc2)cc1	none (no result: SMN2 splice enh)
CC(=O)Nc1ccc(NC(=O)c2ccccc2CCc2ccccc2)cc1	SMN2 splice enh 32µM
